Measured values from the supplement of paper PMC3414501.
Counter-ions that a name gives are not always drawn.

tested on: S. cerevisiae SK1 pCDA2-eGFP (USY613), sporulating; assay: CDA2-GFP sporulation assay sensitivity score (z-score vs DMSO controls); higher = stronger inhibition of sporulation, active = hit call of the paper;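 active = score above 5; some higher scores were not called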

Row | Compound | CDA2-GFP sporulation assay sensitivity score
1 | CC(C)NCC(O)COc1ccc(COCCOC(C)C)cc1 (configuration not stated) [Bisoprolol fumarate] (stock concentration (mM, diluted 1:100): 8.5) | 0.16 (inactive)
2 | CC(=O)[C@]1(O)Cc2c(O)c3c(c(O)c2[C@@H](O[C@H]2C[C@H](N)[C@H](O)[C@H](C)O2)C1)C(=O)c1ccccc1C3=O [Idarubicin hydrochloride] (stock concentration (mM, diluted 1:100): 9.3) | -0.06 (inactive)
3 | COC(=O)C1=C(C)NC(C)=C(C(=O)OC2CCCN(Cc3ccccc3)C2)C1c1cccc([N+](=O)[O-])c1 (configuration not stated) [Benidipine hydrochloride] (stock concentration (mM, diluted 1:100): 6) | 4.32 (inactive)
4 | O=c1c(-c2ccccc2)c1-c1ccccc1 [Diphenylcyclopropenone] (stock concentration (mM, diluted 1:100): 10) | 0.85 (inactive)
5 | CC(Oc1c(Cl)cccc1Cl)C1=NCCN1 (configuration not stated) [Lofexidine hydrochloride] (stock concentration (mM, diluted 1:100): 10) | 7.06 (inactive)
6 | Clc1cccc(Cl)c1NC1=NCCN1 [Clonidine] (stock concentration (mM, diluted 1:100): 10) | -1.29 (inactive)
7 | O=C(O)COCCN1CCN([C@H](c2ccccc2)c2ccc(Cl)cc2)CC1 [Levocetirizine] (stock concentration (mM, diluted 1:100): 10.7) | -2.92 (inactive)
